# Screening data deposited in PubChem by several laboratories.
# Shown are actives, neighbours in structure and some others; about 4.3% of the full set was active somewhere.
# NR3A LBD binder = NR3A (human) ligand-binding domain modulation | NR3A LBD differential scanning fluorimetry, Tm shift; 0% = protein alone, 100% = glycine-bound protein | Tm shift relative to glycine control, % at 25 µM | 340,000 tested, 2.5% active;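 active = melting temperature shift of at least 10% of the positive control shift, at one fixed dose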
# CR mimetic SO = caloric restriction mimetics inhibiting age-related superoxide in yeast | S. cerevisiae aged cells, superoxide DHE fluorescence; hits give low values | superoxide response (% of plate mean), % at 10 µM | 330,000 tested, 0.18% active | AID 2690;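 active = superoxide response under a set limit, about three screen SD below normal, cut at about 65% in these data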;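 also: yeast aged for seven days with compound at 30 °C before DHE staining; 100% = average MFI of all compound-treated wells on the plate with controls excluded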
# UBC13 polyUb = inhibitors of human UBC13 polyubiquitin chain formation. P61088. TR-FRET. inhibition, % at 20 µM. 330,000 tested, 0.47% active; in the data active = inhibition above about 45%, passing the limit was not always enough
# Target sequence (P61088 whole entry, looked up): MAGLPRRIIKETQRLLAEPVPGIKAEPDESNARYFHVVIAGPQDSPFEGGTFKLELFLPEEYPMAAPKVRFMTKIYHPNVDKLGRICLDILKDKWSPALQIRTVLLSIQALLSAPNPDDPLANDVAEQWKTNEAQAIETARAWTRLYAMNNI
# NALP1 inh = blocks the NALP1 inflammasome reconstituted in yeast | S. cerevisiae NALP1/ASC/caspase-1 growth, X-gal OD620, 72 h | inhibition, % at 10 µM | 280,000 tested, 0.61% active; in the data active = inhibition mostly above about 24%, no sharp cut-off; inactive = mostly below about 32%
# dFosB activator = enhances mouse delta FosB homodimer DNA binding | P13346 | purified delta FosB, TAMRA-CDK5 oligo fluorescence polarization; percent of positive-control signal above neutral wells | activation, % at 25 µM | 340,000 tested, 0.99% active | AID 493131;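 active = mean activation above about 17%, with every replicate also reaching it, limit read from the data, passing the limit was not always enough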
# Target sequence (P13346 whole entry, looked up): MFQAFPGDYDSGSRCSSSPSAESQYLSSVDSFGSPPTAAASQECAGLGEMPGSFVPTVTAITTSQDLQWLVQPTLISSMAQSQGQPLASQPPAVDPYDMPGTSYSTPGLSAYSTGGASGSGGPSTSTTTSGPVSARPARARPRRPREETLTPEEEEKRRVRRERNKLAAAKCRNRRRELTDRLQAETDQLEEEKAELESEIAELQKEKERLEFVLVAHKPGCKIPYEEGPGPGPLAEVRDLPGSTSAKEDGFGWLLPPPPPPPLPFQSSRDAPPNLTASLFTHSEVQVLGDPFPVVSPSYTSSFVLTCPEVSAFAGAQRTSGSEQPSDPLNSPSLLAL
# Numbers without * were called inactive; u = inconclusive; x = no result given.
SMILES,NR3A LBD binder,CR mimetic SO,UBC13 polyUb,NALP1 inh,dFosB activator
CC(=O)Nc1ccc2nc3ccccc3nc2c1,-1.1,52.0*,-27.9,x,-9.4
CCOC(=O)c1ccc2[nH]c3c(c2c1)CCCC3,-9.0,95.5,2.4,4.5,-4.8
Cc1ccc(NS(=O)(=O)c2cc(C(=O)O)ccc2Cl)cc1,2.5,93.8,1.9,-12.2,-3.0
COc1ccc(C)cc1NC(=O)c1cccc(C(=O)Nc2cc(C)ccc2OC)c1,-10.1,101.0,2.4,5.1,u
CC1N(C)c2cc(NC(=O)c3ccco3)c(P(=O)(Nc3ccc([N+](=O)[O-])cc3)N3CCOCC3)cc2C1(C)C (stereo unspecified),-9.4,85.6,0.1,-8.5,u
O=C(c1cc(=O)[nH]c2ccccc12)N(Cc1nnc(-c2ccccc2Cl)o1)C1CC1,-2.2,108.2,3.0,x,-6.9
CCOc1ccc(N(C)S(=O)(=O)c2ccc(C)c(C(=O)OCC(=O)c3c[nH]c4ccccc34)c2)cc1,31.3*,99.6,-5.3,-6.9,0.9
O=C(OCC(=O)N1CCCC1)c1c(Cl)ccc(Cl)c1Cl,2.4,92.3,9.7,-0.2,-6.1
CCOc1ccc(-c2[nH]ncc2-c2ccc(Cl)cc2)c(O)c1,21.9*,108.8,0.7,-70.7,-5.4
CCCCN(CCCC)C(=O)C1CC=CCC1C(=O)O (stereo unspecified),0.8,100.1,-0.5,-3.3,7.7
CCCCNCC1C(Oc2ccc(Cl)cc2)C(=O)N1c1ccccc1C (stereo unspecified),-2.4,98.1,12.9,0.1,-6.3
O=[N+]([O-])c1ccc(O)c(Nc2c([N+](=O)[O-])ccc3nonc23)c1,x,124.0,-76.7,3.5,1.7
CCCNC(=O)c1ccc(COc2ccc(CCC)cc2OC)o1,-0.4,118.5,-4.2,6.6,-2.6
O=C(/C=C/c1cc([N+](=O)[O-])ccc1OC(F)F)Nc1cccc(OC(F)F)c1,13.2*,103.6,-5.5,16.3,1.4
CC(=O)Nc1ccc(S(=O)(=O)NC2=C(N3CCN(c4ccc(F)cc4)CC3)C(=O)c3ccccc3C2=O)cc1,15.6*,106.0,-70.4,15.3,-6.7
CN1C/C(=C/c2ccccc2[N+](=O)[O-])C(=O)/C(=C\c2ccccc2[N+](=O)[O-])C1,0.3,x,x,x,-11.8
Cc1cc(O)c(-c2cc(C(=O)NCCc3ccc(S(N)(=O)=O)cc3)[nH]n2)cc1C,21.8*,83.0,14.8,x,7.9
O=C(Nc1ccc(NC(=O)c2cccs2)cn1)c1ccccc1,13.6*,101.1,4.3,-23.0,6.2
CC(CNc1ccc(Cl)cc1)(CNc1ccc(Cl)cc1)[N+](=O)[O-],24.8*,x,x,x,2.9
COc1cc(N=Nc2cccc(S(N)(=O)=O)c2)c2ccccc2c1N,12.9*,128.2,x,17.3,-7.8
Oc1ccc(/C=N/Nc2cc(N3CCOCC3)nc(N3CCOCC3)n2)cc1,-8.5,108.3,-27.5,x,-13.6
Cc1ccccc1NC(=S)c1nc2ccccc2[nH]1,-1.9,81.2,x,42.5,-2.6
Cc1nn(CCCC(=O)NCc2ccccc2)c(=O)c2nn(-c3ccccc3)c(C)c12,0.7,80.1,-11.5,8.5,-9.8
Fc1ccc(-c2cc(C(F)(F)C(F)F)[nH]n2)cc1,10.3*,84.4,1.3,29.2,x
COc1ccc(S(=O)(=O)N2CCc3ccccc32)cc1C(=O)Nc1ccc(C(N)=O)cc1,-4.6,106.9,12.8,x,2.4
SMILES,NR3A LBD binder,CR mimetic SO,UBC13 polyUb,NALP1 inh,dFosB activator
C=CCc1cccc(CNc2nc3ccccc3n2C(C)C)c1O,11.3*,101.3,16.2,-42.2,-16.3
O=C(Nc1ccccc1Sc1ccccc1)c1ccc(F)cc1,18.8*,94.8,1.4,15.5,8.6
NS(=O)(=O)c1ccc(CCNC(=O)c2cc(-c3cc(Cl)ccc3O)n[nH]2)cc1,25.0*,95.6,20.4,11.9,11.1
Fc1ccc(CCNC(=S)Nc2ccc(F)cc2)cc1,19.5*,91.1,-7.9,12.4,-5.9
O=C(COC(=O)c1ccc(O)cc1O)Nc1cc(-c2ccccc2)nn1-c1ccccc1,24.7*,96.9,3.1,x,2.2
O=C(Nc1ccccc1)Nc1nnc(-c2ccccc2)o1,-4.3,126.8,-9.0,25.2*,1.9
O=C(O)CCNC(=O)c1ccc(N=Nc2ccc(O)c(C(=O)O)c2)cc1,x,x,-6.6,x,x
COc1cccc(-c2cc(N)nn2C(=O)Nc2ccc(Cl)cc2)c1,26.7*,106.1,12.4,29.9,3.9
COc1ccc(CCN(CC(=O)NC(C)(C)C)C(=O)Cn2nnc(-c3ccc(C)o3)n2)cc1OC,-0.5,105.0,1.1,0.2,-4.2
Cc1ccc(/C=N/NC(=O)c2nnn(-c3nonc3N)c2CSc2ccccc2)o1,-3.8,103.6,-17.4,16.2,-3.4
COc1ccccc1-c1cc(C(F)(F)F)n2ncc(S(=O)(=O)c3ccccc3)c2n1,24.5*,98.2,39.2,-11.6,4.0
CCOC(=O)c1c(C)[nH]c(C(=O)OCC(=O)N(C)CC(=O)Nc2ccccc2Cl)c1C,-0.6,87.4,1.6,x,-13.5
CC(C)(C)c1ccccc1NC(=O)c1ccc2c(c1)SC1=NS(=O)(=O)CCN12,-1.6,100.5,16.0,12.2,-6.1
N#CCc1cnc2ccccc2n1,-1.4,88.1,x,-12.8,-25.1
COc1cc(NC(=O)Cn2cnc(S(=O)(=O)N3CCOCC3)c2)cc(OC)c1OC,-3.0,92.1,-5.9,20.6,-0.2
O=C(CN1CCCC1)N/N=C/c1ccc(-c2cccc(Cl)c2)o1,0.8,96.3,6.4,32.4*,-3.5
C/C(CCc1ccc2c(c1)OCO2)=N\N=C(/N)SC1CC(=O)N(c2ccc(Cl)cc2)C1=O (stereo unspecified),16.0*,86.2,-6.6,8.2,-13.6
Cc1ccc(NC(=O)c2ccc(CNS(=O)(=O)c3cccc(C(F)(F)F)c3)cc2)cc1,11.3*,98.6,-15.8,7.2,-11.7
CC(OC(=O)C1=COCCO1)C(=O)Nc1ccc(Oc2ccccc2)cc1 (stereo unspecified),0.7,97.1,2.0,36.1*,-9.6
CC(=O)Nc1ccc(NC(=O)C2CCCN2C(=O)Nc2ccc(F)c([N+](=O)[O-])c2)cc1 (stereo unspecified),-0.4,98.8,10.1,2.5,-4.1
COc1ccc(NS(=O)(=O)c2ccc3nc(COc4ccc5ccccc5c4)[nH]c3c2)cc1,25.4*,106.5,-18.7,5.0,12.1
Cc1ccc(NC(NC(=O)c2cccs2)C(Cl)(Cl)Cl)cc1C (stereo unspecified),11.6*,81.7,-3.4,16.4,2.3
CCOC(=O)c1cn(Cc2ccccc2)c2cc(C)nn2c1=O,11.0*,102.9,8.5,3.8,0.4
CCCCn1c(O)c(/C=C2\C=NN=C2c2ccccc2)sc1=S,25.6*,128.6,-14.6,28.7,-2.7
Cc1cc(NC(=O)c2cc(-c3ccccc3)on2)n(-c2ccccc2)n1,3.8,84.6,-4.2,10.5,-1.5
CC(C)c1ccc(CN2CCN(C(=O)CCl)CC2)cc1,0.0,x,x,59.3*,-2.7
CCN(CC)C1=N/C(=C\c2ccc(OC)cc2)C(=O)N1c1ccccc1,11.6*,97.0,-1.6,31.7,-1.3
NC(=O)c1ncn([C@@H]2O[C@H](CNCc3ccccc3C#Cc3ccccc3)[C@@H](O)[C@H]2O)n1,11.3*,x,x,x,-10.6
NS(=O)(=O)c1ccc(NC(=S)NCCc2ccccc2)cc1,12.3*,85.0,-0.9,-10.0,-5.2
COc1ccccc1NS(=O)(=O)c1ccc(C(=O)N2CC(C)OC(C)C2)cc1 (stereo unspecified),-0.2,73.9,2.4,x,-3.4
